Compound activity: PubChem, National Center for Advancing Translational Sciences (NCATS)
FMDV antiviral = antivirals against foot and mouth disease virus; Potency, µM (highest dose often 57.9 µM), without a hit: top-dose activity change, negative = inhibition, actives largely listed as inhibitors; 410,000 tested, 1.2% active; FMDV antiviral cell-based qHTS; calls by dose curve; tested in HEK293T cells; further: read-out not given here; potency means the concentration at half of the fitted maximal effect; on the % scale 0 is the no-effect control and ±100 the full control effect; nearly all actives have a fitted effect of over 45% in size
MARV entry inh = Marburg virus entry inhibition; Marburg virus pseudotyped entry inhibition, cell reporter; 300,000 tested, 1.8% active; Potency, µM (highest dose often 37.8 µM), for inactives: top-dose activity change, negative = inhibition, hits mostly inhibitors; calls by dose curve; tested in HEK293 cells; further: potency means the concentration at half of the fitted maximal effect; on the % scale 0 is the no-effect control and ±100 the full control effect
LASV entry inh = blocks Lassa virus binding to or entry into cells; Lassa virus pseudotype entry inhibition, cell reporter; Potency, µM (highest dose often 37.9 µM), for the others: at the highest dose activity change, negative = inhibition, actives largely listed as inhibitors; 300,000 tested, 1.2% active; AID 540256; calls by dose curve; tested in HEK293 cells; further: potency means the concentration at half of the fitted maximal effect; on the % scale 0 is the no-effect control and ±100 the full control effect; nearly all actives have a fitted effect of over 50% in size
HCV inhibitor = inhibitors of hepatitis C virus infection; Huh7.5.1 HCVcc-Cre infection, luciferase reporter, 44 h; Potency, µM (doses to about 41.8 µM), for inactives: at the top dose activity change, negative = inhibition, actives largely listed as inhibitors; 340,000 tested, 3.4% active; AID 651820; active means well fitted inhibition curve with a large enough effect; inconclusive means small, poorly fitted or top-dose-only effect, or another doubt; inactive means no such curve, though single readings can be large or run the other way; further: potency means the concentration at half of the fitted maximal effect; on the % scale 0 is the no-effect control and ±100 the full control effect
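Compounds are dispensed onto cells plated 4 h earlier at 1,000 per well, with HCVcc-Cre virus (about 0.5 moi) added next. Following 44 h of culture, luminescent signal is measured for 15 sec after 15 min with substrate at room temperature.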
Cycloheximide cs = affects cycloheximide protein synthesis inhibition readout, counter-screen. cell reporter, cycloheximide protein synthesis inhibition counterscreen. 300,000 tested, 12% active. max response, %; in the data active means max response mostly above about 13%, no sharp cut-off; inactive means mostly below about 14%; further: read at 38.3 µM for the half of the compounds with a filed dose; 0% is about no effect
Shiga inhibitor = inhibitors of Shiga toxin in Vero cells; Vero cells, Shiga toxin protein synthesis inhibition reporter; inhibition, % at 38.7 µM; 290,000 tested, 9.2% active; AID 2315; in the data active means inhibition mostly above about 28%, no sharp cut-off; inactive means mostly below about 43%; further: 0% is about no effect
An asterisk follows results filed as active; ? = inconclusive; · = not tested or not shown; ! = a repeat was not active; [ ] = remark or other dose. Sampled rows, rich in hits. Any-hit rate of the full collection: about 13%.

SMILES | FMDV antiviral | MARV entry inh | LASV entry inh | HCV inhibitor | Cycloheximide cs | Shiga inhibitor
COc1cc2c(cc1NC(=O)CSc1ccc(Cl)cc1)oc1ccccc12 | 2.7% | 0.5% | 4.9% | 10µM* | 7.2 | -11.5
COCCSc1ccccc1C(=O)Nc1ccc(S(=O)(=O)N2CCOCC2)cc1 | 7.0% | · | · | 23.4% | -2.4 | -1.7
Cc1ccc2cccc(Oc3ncnc4scc(-c5ccc(Cl)cc5)c34)c2n1 | ? | -28.5% | -23.6% | -20.1% | -3.9 | -11.4
O=C(Nc1ccc(C(F)(F)F)cc1)C1(c2ccccc2)CC1 | 9.1% | -5.9% | 13.3% | 0.7% | 11.5* | 18.4
Cc1ccc(C(=O)CCC(=O)Nc2ncccc2C)cc1 | 28.1% | · | · | 9.8% | · | ·
O=C(Cc1ccccc1)N/N=C/c1cc2c(cc1Cl)OCO2 | 38.5% | -23.9% | -16.0% | -24.7% | 35.0* | 84.7*
S=c1[nH]nc(-c2ccc(Cl)cc2Cl)n1-c1ccccc1 | 61.5% | · | · | 1.8% | 39.7* | ·
CC(C)(C)NNC(=S)Nc1ccc(S(=O)(=O)N2CCOCC2)cc1 | -5.3% | -7.8% | -5.0%[46.1 µM] | 1.2% | -2.3 | 7.7
CN(C)c1ccc(N2C(=NC(=O)CCc3ccccc3)SC3CS(=O)(=O)CC32)cc1 (stereo unspecified) | 9.7% | · | · | 9.2% | 18.7* | 24.3
Cc1cc(N2CCN(c3ncccn3)CC2)nc2c(C)cccc12 | ? | ? | -10.4% | ? | 1.6 | -6.8
Cc1ccc(-c2nc(CN(C)C3CCOCC3)c(C)o2)s1 | 0.1% | · | · | -15.6% | 9.0 | -3.3
COc1cccc(NC2=C(NCCO)C(=O)c3ccccc3C2=O)c1 | -10.4% | 3.9%[46.1 µM] | ? | 15.8% | 11.2* | ·
COc1ccc(C(=O)C(C)OC(=O)c2cccc(S(=O)(=O)Nc3cc(Cl)c(OC)cc3OC)c2)cc1 (stereo unspecified) | 19.4% | 7.08µM* | ? | ? | -4.4 | 26.1
O=C(O)c1cc(NN=C2CCN(Cc3ccccc3)CC2)ccc1Cl | 47.7% | · | · | 3.5% | 0.8 | 11.6
O=C(O)c1ccc(N/N=C/c2cccc(F)c2)cc1 | -37.6% | 10.3µM* | ? | 43.7% | 81.0* | 69.4*
N#Cc1nc(-c2ccccc2Cl)oc1NCC1CCCO1 (stereo unspecified) | -7.3% | · | · | 12.6µM* | 16.3 | 90.6*
COC(=O)/C=C/c1ccc(-n2cncn2)cc1 | 12.8% | 12.3%[46.1 µM] | 26.5%[46.1 µM] | 12.0% | 22.7* | 31.8
CC1CC(Nc2ccccc2)c2ccccc2N1C(=O)c1ccco1 (stereo unspecified) | -13.0% | ? | -17.6% | -25.1% | -1.8 | -10.5
CCCc1sc(N/N=C/c2ccccn2)nc1-c1ccc(Br)cc1 | -1.0% | ? | 5.17µM* | 3.16µM* | 6.1 | 19.2
COc1ccc(NC(=O)c2oc3ccccc3c2NC(=O)C2CC2)cc1 | -12.6% | 3.1% | -11.2% | -26.4% | 7.3 | -8.4
CCc1ccc(NC(=O)c2cnn(-c3ccccc3)c2C)cc1 | -16.1% | 10µM* | ? | ? | 63.4* | 59.3*
COc1cc(/C=N/NC(=O)c2cc(-c3ccc4c(c3)OCO4)n[nH]2)ccc1O | -19.9% | -0.7%[46.1 µM] | -2.2% | -14.4% | 16.4* | 36.0
O=C(N/N=C/c1c(Cl)[nH]c2ccccc12)c1ccc2c(c1)OCCO2 | -0.1% | ? | ? | -20.0% | 55.1* | 60.4*
COc1ccccc1C(=O)N1CCN(CCc2ccccc2)CC1 | 4.9% | 12.2% | 1.5% | 10.8% | -1.4 | -29.3
COC(=O)c1ccc(OCC(O)Cn2nnc3ccccc32)cc1 (stereo unspecified) | 25.9% | 3.4% | 14.5% | ? | 18.7 | 52.4
SMILES | FMDV antiviral | MARV entry inh | LASV entry inh | HCV inhibitor | Cycloheximide cs | Shiga inhibitor
CC(C)N1CCC(N2CCN(Cc3cnc(-c4ccccc4)s3)CC2CCO)CC1 (stereo unspecified) | 6.3% | ? | 7.2% | ? | -2.7 | -6.0
O=C(NC1=NCCS1)c1cccs1 | 28.7% | -2.0% | 2.2% | 14.1% | -2.8 | 11.2
CCCS(=O)(=O)NCCc1csc2nc(-c3ccc(C)cc3)nn12 | -17.6% | · | 5.8%[46.1 µM] | · | · | ·
Cc1cc(C(=O)NN=C2CCCCCCC2)c2ccccc2n1 | -3.4% | 1.9% | 10.3% | -4.9% | · | ·
CC(=O)c1ccc(NC(=O)c2noc3c2CCCCC3)cc1 | 45.8% | -3.2% | · | 11.3% | 39.9* | 44.1*
CCN(CC)c1ccc(/C=N/NC(=O)c2cccc(S(=O)(=O)N3CCOCC3)c2)cc1 | 14.1µM* | 8.3% | -36.5% | 10µM* | 1.4 | -8.1
C=CCC(=O)OCC(=O)Nc1ccc(Cl)cn1 | 4.0% | -10.3% | 4.2% | 17.6% | -2.2 | -5.8
COc1ccc(-c2cc3ccc(O)cc3oc2=O)cc1 | 15.7% | · | · | -23.5% | 36.8* | 74.5*
Cc1cccc(-c2cc3nc(C)cc(C)n3n2)c1 | 49.6% | ? | ? | 10µM* | 48.6* | 74.8*
CN(C)CCC(=O)N1c2ccccc2Sc2ccc(Cl)cc21 | -8.6% | ? | -0.2% | 6.31µM* | -7.6 | -6.4
O=C(CN1C(=O)CCSc2ccc(S(=O)(=O)N3CCCC3)cc21)Nc1ccccc1Cl | -9.3% | · | -4.6%[46.1 µM] | 1.7% | -4.5 | 12.1
Cc1cccc(-c2noc(-c3cc(-c4ccc(F)cc4)n[nH]3)n2)c1 | -0.6% | · | -2.9%[46.1 µM] | · | · | ·
COc1ccccc1OCCCCN1CCN(C(c2ccccc2)c2ccccc2)CC1 | -29.6% | ? | 18.4µM* | 11.2µM* | -3.0 | -10.8
COc1ccc(C(=O)CN2C(=O)c3ccccc3C2=O)c(OC)c1 | 46.2% | · | · | 1.0% | 14.9* | -14.8
CCOc1ccc(NC(=O)N2CCCC2C(=O)NCC2CCCO2)cc1 (stereo unspecified) | 4.7% | ? | 0.9%[46.1 µM] | 8.3% | -6.0 | 15.1
O=C(C1CCCCC1)N1C[C@H](n2cc(-c3ccc(F)cc3)nn2)[C@H](O)C[C@@H]1c1ccc(Cl)cc1 | · | 3.53µM* | · | · | · | ·
O=C(CCS(=O)(=O)c1ccccc1)N(Cc1cccnc1)c1nc2ccc(Cl)cc2s1 | -14.3% | · | 3.8%[46.1 µM] | · | · | ·
Cc1ccccc1NC(=O)CSc1ccc(-c2ccccn2)nn1 | -10.7% | ? | ? | · | -1.4 | -11.5
Cc1ccc2[nH]c(C(=O)Nc3ccccc3)cc2c1 | 13.6% | ? | 20.2%[46.1 µM] | · | · | ·
O=C(O)Cc1c[nH]c2ccc(O)cc12 | -12.5% | ? | ? | -6.3% | · | ·
COc1cc(/C=N/Nc2ccc([N+](=O)[O-])cn2)cc(OC)c1O | ? | ? | ? | -20.8% | 25.4* | 17.1
CCn1cc([N+](=O)[O-])c(C(=O)Nc2ccc3c(c2)OCCO3)n1 | · | 10.1% | -18.5% | -4.4% | 38.3* | 46.6*
O=C(NC1CC1)C1=C[C@@H](C2CCCCC2)C[C@@H](OCc2ccc(CO)cc2)O1 | -21.8% | · | · | -23.0% | 1.4 | -7.2
Cc1csc(NC(=O)c2ccc(Cl)cc2[N+](=O)[O-])n1 | -21.8% | ? | -19.1% | 1.58µM* | 46.1* | 127.9*
O=c1c([N+](=O)[O-])cn(O)cc1[N+](=O)[O-] | -24.8% | 15.7% | 0.1% | 9.6% | · | ·
O=C(CSc1nnnn1Cc1ccccc1)Nc1ccc2c(c1)OCCO2 | 6.6% | 22.0% | 9.2% | -3.2% | 23.0* | 65.0
CN(c1ccccc1)S(=O)(=O)c1cccc(NC(=O)Cc2n[nH]c(=O)c3ccccc23)c1 | ? | · | · | 10µM* | · | ·
Cc1occc1C(=O)NNC(=O)C1CCCCC1 | -11.3% | ? | 10.0% | -0.5% | 5.4 | 1.7
